Data on 8 compounds can be found in PubChem BioAssay (NCI).

Structures are written as SMILES. This is part of a sample that, as a whole, favours compounds with a hit. Of some 83,000 tested, about 20% had one in any assay.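 48-hour exposure, single concentration, 96-well plates; percent growth endpoint where 0 means no net growth. Active: below 10.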 Values without a mark were called inactive. Activity calls are given as the source filed them.

Among the test systems are HCT-15 colon; HT29 colon; SNB-75 CNS; SNB-19 CNS; U251 CNS; PC-3 prostate; SK-MEL-5 melanoma; UACC-62 melanoma; LOX IMVI melanoma; SK-MEL-28 melanoma; SK-MEL-2 melanoma; EKVX NSCLC; SN12C renal; UO-31 renal; TK-10 renal; ACHN renal; CAKI-1 renal; CCRF-CEM leukemia; MOLT-4 leukemia.
Common to all, as to assay: NCI-60 one-dose screen, 48 h (100 = growth as untreated, 0 = no growth, -100 = all killed)
Conditions in all cases: 10 µM unless noted

For `CN(C)CCn1c2ccc(Br)cc2c2nc3ccccc3nc21`, the growth is 20.2% in the test with HCT-15 colon; 16.9% in the test on HT29 colon; 42.3% in the test with SNB-75 CNS; 31.6% in the test on SNB-19 CNS; 32.2% in the test with U251 CNS; 34% in the test with PC-3 prostate. Further, the growth with SK-MEL-5 melanoma was 46.8%; in the test on UACC-62 melanoma, 57.1%; with LOX IMVI melanoma, 14.8%; with SK-MEL-28 melanoma, 84.8%; in the test on SK-MEL-2 melanoma, 41.8%; with EKVX NSCLC, 41.6%. Besides, the growth is 26.5% in the test on SN12C renal; 11% in the test on UO-31 renal; 62.4% in the test with TK-10 renal; 9.3% (active) in the test with ACHN renal; 13.8% with CAKI-1 renal; 28.4% with CCRF-CEM leukemia. Moreover, the growth in the test on MOLT-4 leukemia is 13.7%.
Take `COc1cc2c(cc1OC)C(=O)/C(=C/c1cc(C)c(O)c(C)c1)S2`: the growth in the test on HCT-15 colon was 18.7%; with HT29 colon it was 83.2%; in the test on SNB-75 CNS, 24%; in the test on SNB-19 CNS it was 38.7%; in the test on U251 CNS it was 27.2%; in the test on PC-3 prostate, 38.4%. Also, the growth was 21.3% with SK-MEL-5 melanoma; 43.3% with UACC-62 melanoma; 44.2% in the test with LOX IMVI melanoma; 65% in the test on SK-MEL-28 melanoma; 42.6% in the test on SK-MEL-2 melanoma; 40.8% with EKVX NSCLC. Also, the growth in the test on SN12C renal was 50.4%; in the test with UO-31 renal, 54.8%; in the test on TK-10 renal, 66%; in the test on ACHN renal, 45.3%; in the test on CAKI-1 renal, 43.9%; with CCRF-CEM leukemia it was 17.1%. Moreover, in the test with MOLT-4 leukemia, the growth is 24.5%.
In the case of `c1ccc2c(-c3nccs3)c[nH]c2c1`, the growth was 94.3% in the test on HCT-15 colon; 98.9% in the test with HT29 colon; 90.7% in the test with SNB-75 CNS; 98.1% with SNB-19 CNS; 103% in the test on U251 CNS; 81.5% in the test with PC-3 prostate. Moreover, the growth in the test on SK-MEL-5 melanoma was 95.3%; in the test on UACC-62 melanoma it was 93.5%; with LOX IMVI melanoma, 99.7%; with SK-MEL-28 melanoma, 100%; with SK-MEL-2 melanoma, 112%; in the test with EKVX NSCLC, 88.6%. Besides, the growth in the test with SN12C renal was 98.3%; in the test on UO-31 renal, 85.1%; in the test with TK-10 renal, 84.4%; in the test on ACHN renal, 97.6%; with CAKI-1 renal, 95.6%; with CCRF-CEM leukemia, 111%. In addition, the growth with MOLT-4 leukemia was 91.8%.
With `Cc1ccc(/C=C(/C#N)n2nnc3cccc(F)c32)cc1`, the growth was 5.46% (active) with HCT-15 colon; 9.94% (active) in the test with HT29 colon; -35.7% (active) with SNB-75 CNS; 16.2% with SNB-19 CNS; 13.9% in the test with U251 CNS; 20.8% in the test on PC-3 prostate. Moreover, the growth in the test with SK-MEL-5 melanoma is -55.2% (active); with UACC-62 melanoma it was 13.2%; in the test with LOX IMVI melanoma it was -14.7% (active); with SK-MEL-28 melanoma, 52.4%; with SK-MEL-2 melanoma, 14.6%; in the test on EKVX NSCLC it was 37.6%. Also, the growth in the test with SN12C renal is 12.7%; with UO-31 renal, 15.6%; with TK-10 renal, 25.5%; with ACHN renal it was 18.5%; with CAKI-1 renal, 20.1%; with CCRF-CEM leukemia, 4.82% (active). In addition, the growth in the test on MOLT-4 leukemia is 5.52% (active).
Consider `CC1=C(C(=O)/C=C/c2ccc(N(C)C)cc2)C(c2ccccc2)NC(=S)N1` (configuration not stated), for which the growth is 105% in the test with HCT-15 colon; 102% in the test on HT29 colon; 86.9% with SNB-75 CNS; 95.1% with SNB-19 CNS; 101% in the test with U251 CNS; 98.3% in the test on PC-3 prostate. Also, the growth is 99.3% in the test with SK-MEL-5 melanoma; 94.3% in the test on UACC-62 melanoma; 98.5% with LOX IMVI melanoma; 110% in the test with SK-MEL-28 melanoma; 102% with SK-MEL-2 melanoma; 97.7% in the test on EKVX NSCLC. The growth was 96.9% in the test with SN12C renal; 75.4% with UO-31 renal; 107% in the test on TK-10 renal; 100% with ACHN renal; 89.8% with CAKI-1 renal; 108% in the test on CCRF-CEM leukemia. Further, the growth in the test with MOLT-4 leukemia was 101%.
On to `COc1cc(NC(C)CCCNC(=O)CCC(=O)NCCCNCCCCCCCCCCNCCCNC(=O)CCC(=O)NCCCC(C)Nc2cc(OC)cc3cccnc23)c2ncccc2c1` (configuration not stated), for which the growth with HCT-15 colon was 99.1% [8 µM]; in the test on HT29 colon it was 73.6% [8 µM]; in the test with SNB-75 CNS it was 59.1% [8 µM]; in the test on SNB-19 CNS it was 60.5% [8 µM]; in the test on U251 CNS it was 50.8% [8 µM]; with PC-3 prostate it was 78.2% [8 µM]. For the same compound, the growth with SK-MEL-5 melanoma was 91% [8 µM]; in the test on UACC-62 melanoma, 89.4% [8 µM]; in the test with LOX IMVI melanoma it was 51.1% [8 µM]; in the test on SK-MEL-28 melanoma it was 86.8% [8 µM]; with SK-MEL-2 melanoma it was 93.4% [8 µM]; in the test on EKVX NSCLC, 73.7% [8 µM]. The growth is 41.3% [8 µM] in the test with SN12C renal; 96.3% [8 µM] in the test on UO-31 renal; 100% [8 µM] in the test on TK-10 renal; 96.7% [8 µM] with ACHN renal; 97.3% [8 µM] with CAKI-1 renal; 66.6% [8 µM] in the test with CCRF-CEM leukemia. For the same compound, in the test with MOLT-4 leukemia, the growth is 76.8% [8 µM].
With `O=Cc1cc2ccccc2nc1Oc1ccc(C(F)(F)F)cc1`, the growth in the test on HCT-15 colon is 80.8%; in the test with HT29 colon, 94.1%; with SNB-75 CNS, 83.2%; in the test on SNB-19 CNS, 90.7%; with U251 CNS, 81.6%; in the test on PC-3 prostate, 67.8%. Further, the growth is 94.5% in the test with SK-MEL-5 melanoma; 72.5% in the test on UACC-62 melanoma; 74.3% in the test with LOX IMVI melanoma; 107% in the test on SK-MEL-28 melanoma; 101% in the test with SK-MEL-2 melanoma; 82.4% in the test on EKVX NSCLC. In addition, the growth was 70.5% in the test with SN12C renal; 35.1% with UO-31 renal; 98% in the test on TK-10 renal; 87.7% in the test on ACHN renal; 63.4% in the test with CAKI-1 renal; 6.98% (active) in the test on CCRF-CEM leukemia. Also, in the test on MOLT-4 leukemia, the growth was 60.5%.
Regarding `CCN(CC)c1ccc(/C=N/NC(=O)CSc2nc3ccccc3c(=O)n2CCc2ccc(S(N)(=O)=O)cc2)c(O)c1`, the growth in the test on HCT-15 colon is 25.9%; in the test on HT29 colon, 42.4%; in the test with SNB-75 CNS it was 59.2%; with SNB-19 CNS, 53.9%; in the test with U251 CNS it was 31.7%; in the test on PC-3 prostate it was 45%. For the same compound, the growth in the test on SK-MEL-5 melanoma is 29.4%; in the test on UACC-62 melanoma, 15.5%; in the test on LOX IMVI melanoma, 11.5%; with SK-MEL-28 melanoma, 47.9%; in the test on SK-MEL-2 melanoma, 38.5%; in the test on EKVX NSCLC, 33.8%. For the same compound, the growth was 28.2% with SN12C renal; 28.2% in the test on UO-31 renal; 31.3% in the test with TK-10 renal; 28.7% in the test on ACHN renal; 36% with CAKI-1 renal; 7.41% (active) in the test on CCRF-CEM leukemia. In addition, the growth with MOLT-4 leukemia was 7.09% (active).
